Data on eleven compounds can be found in PubChem BioAssay (NCATS).

Each structure is given as a SMILES string. Results filed as inconclusive are left out. Active and inactive are the calls of the source. Calls come from the whole dose curve; as a rule, active = well fitted inhibition curve with a large enough effect; inconclusive = small, poorly fitted or top-dose-only effect; inactive = flat fitted curve, though single readings scatter.

Common to all, as to test: qHTS profiling for inhibitors of Plasmodium falciparum proliferation (AID 504749); note: nearly all actives have a fitted effect of over 60% in size
What all share (details): P. falciparum in erythrocytes, SYBR Green DNA, 72 h; series mostly up to 28.7 µM
(In qHTS, concentration-response curves come from the screen itself.)

The test system of one assay is C2A. The method, boiled down: (§1)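 Readout was DNA-dye fluorescence from lysed cultures, ex 485/em 535 nm. Parasitized red cells had grown 72 h with compound; data scaled between 0.29 uM artemisinin and DMSO wells and corrected using vehicle-only plates.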
The subject of a further assay is CP185. Summed up: as §1
In the next assay the test system is CP191. Summed up:
as §1

The subject of another assay is CP192. The method, boiled down:
as §1

The subject of a further assay is CP201. Summed up:
as §1

For a further assay, the system named is CP203. The method, boiled down: as §1
The next assay has as its system CP211. Summed up: as §1
The next assay relates to CP217. The method, boiled down:
as §1

The next assay has as its system CP237. Summed up: as §1
The subject of another assay is CP238. Summed up: as §1
The next assay has as its system CP247. The method, boiled down: as §1
For a further assay, the system named is CP250. Summed up:
as §1

The subject of another assay is CP252. Summed up:
as §1

For a further assay, the system named is CP256. The method, boiled down: as §1
The next assay has as its system CP260. The method, boiled down: as §1
A further assay relates to CP262. Summed up:
as §1

Another assay concerns CP265. Summed up:
as §1

Another assay has as its system CP194. Summed up: as §1
The test system of the next assay is CP215. The method, boiled down: as §1
The subject of another assay is ATS95. Summed up: as §1
Potency is the fitted concentration of half-maximal effect.

As to `C/C=C/C=C/C(=O)O`, the Potency result in the assay with C2A, in the assay on CP185, in the assay on CP191, in the assay with CP192, in the assay on CP201 and in the assay on CP203 was “inactive” in each case. The Potency result with CP211, with CP217, with CP237, with CP238, in the assay on CP247 and with CP250 was “inactive” throughout. Also, the Potency entry with CP252, in the assay on CP256, in the assay with CP260, in the assay with CP262 and in the assay with CP265 was “inactive” throughout.
Take `N[C@@H](Cc1cc(I)c(Oc2ccc(O)c(I)c2)c(I)c1)C(=O)O`: the Potency entry in the assay with C2A, with CP185, with CP192, in the assay with CP201, with CP211 and with CP238 was “inactive” throughout. Also, the Potency result in the assay on CP256 and in the assay with CP262 was “inactive” each time.
With `COc1ccc2c(=O)c(C)c(-c3ccccc3)oc2c1CN(C)C`, the Potency entry with C2A, with CP185, with CP191, with CP192, in the assay on CP194 and in the assay on CP201 was “inactive” each time. For the same compound, the Potency entry in the assay with CP203, with CP211, in the assay with CP217, in the assay with CP238, in the assay with CP247 and in the assay with CP250 was “inactive” each time. Moreover, the Potency entry in the assay with CP252, with CP256, with CP260, in the assay on CP262 and in the assay on CP265 was “inactive” in each case.
`Cn1c(O)c(N=NC(N)=S)c2ccccc21`: the Potency result in the assay on CP192, in the assay on CP201, with CP203 and in the assay with CP211 was “inactive” in each case. The Potency with CP237 was 11.2 µM (active); with CP247, 8.91 µM (active).
As for `CC(=O)c1ccc2c(c1)N(CCCN1CCN(CCO)CC1)c1ccccc1S2`, the Potency in the assay on CP185 was 10 µM (active); with CP191 it was 11.2 µM (active); with CP217 it was 10 µM (active); in the assay on CP237, 11.2 µM (active); in the assay on CP247, 11.2 µM (active); with CP252, 10 µM (active). Also, the Potency in the assay on CP256 is 8.91 µM (active); in the assay with CP265, 11.2 µM (active).
Consider `CN1CCc2c(c3ccccc3n2Cc2ccccc2)C1`, for which the Potency result in the assay with C2A, in the assay with CP185, with CP191, in the assay with CP192, in the assay on CP201 and in the assay on CP217 was “inactive” throughout. Further, the Potency result in the assay on CP238, in the assay with CP247, in the assay with CP250, with CP252, in the assay with CP256 and in the assay on CP260 was “inactive” throughout. Further, in the assay with CP265, the Potency result is “inactive”. In addition, the Potency with CP237 is 5.01 µM (active).
In the case of `CN(C)CCOc1ccc(/C(=C(/CCCl)c2ccccc2)c2ccccc2)cc1`, the Potency entry in the assay on C2A, in the assay on CP185, in the assay on CP191, in the assay with CP192, in the assay on CP194 and in the assay on CP201 was “inactive” throughout. Also, the Potency entry with CP203, with CP211, in the assay on CP215, with CP217, in the assay on CP237 and in the assay on CP238 was “inactive” each time. In addition, the Potency result with CP247, with CP250, in the assay with CP252, with CP256, in the assay with CP260 and in the assay with CP262 was “inactive” throughout. In addition, in the assay on CP265, the Potency result was “inactive”.
`OCc1ccccc1`: the Potency result with C2A, with CP185, in the assay with CP192, in the assay with CP194, in the assay with CP201 and in the assay with CP211 was “inactive” each time. In addition, the Potency entry in the assay on CP238, with CP252 and in the assay on CP262 was “inactive” each time. The results for the Potency with CP250 and in the assay with CP256 were 10 µM (active) and 12.6 µM (active), respectively.
On to `Nc1ccc(N=Nc2ccccc2)c(N)n1`, for which the Potency result in the assay on ATS95, in the assay on CP185, with CP192, with CP194, in the assay on CP201 and with CP203 was “inactive” in each case. Also, the Potency entry in the assay on CP211, in the assay on CP217, in the assay with CP237, with CP238, with CP247 and with CP250 was “inactive” in each case. Besides, the Potency result in the assay on CP252, with CP256, in the assay with CP260, in the assay with CP262 and in the assay with CP265 was “inactive” throughout.
For the compound `CC(=O)Nc1ccc(NC(=S)NC(=O)c2ccc(C(C)(C)C)cc2)cc1`, the Potency entry in the assay on C2A, with CP185, in the assay on CP191, in the assay with CP192, in the assay on CP194 and in the assay on CP201 was “inactive” in each case. Moreover, the Potency result in the assay on CP203, with CP211, with CP215, in the assay with CP217, in the assay on CP238 and in the assay on CP247 was “inactive” in each case. Moreover, the Potency result in the assay on CP250, in the assay on CP252, with CP256 and in the assay with CP262 was “inactive” each time.
With `CC(C)CCCCCCc1ccc(O)cc1`, the Potency result with C2A, in the assay on CP185, in the assay with CP191, with CP192, with CP194 and in the assay with CP201 was “inactive” each time. The Potency entry in the assay on CP203, in the assay with CP211, in the assay on CP215, with CP217, in the assay with CP237 and in the assay on CP238 was “inactive” each time. Besides, the Potency result in the assay on CP250, in the assay with CP252, with CP256, in the assay with CP260, with CP262 and in the assay with CP265 was “inactive” each time.
